Records with an inconclusive call do not appear. Calls of active or inactive are those of the source. Rule for the calls, unless noted: active = hit-call score of the fitted dose curve at least 0.9, where 1 is the maximum; inconclusive = response in the unintended direction; inactive = score below 0.9.
What was measured:
[1] = target: mouse Estrogen Receptor alpha (Era), Esr1 (gene 13982) (UniProt P19785); assay: NVS_NR_mERa: NovaScreen (NVS) Nuclear Receptor Binding Assay for mouse Estrogen Receptor alpha (Era) (AID 2283378);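 note: hit means loss of bound radioligand signal relative to DMSO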
Chain of mouse Estrogen Receptor alpha (Era), Esr1 (gene 13982) (P19785 whole entry, looked up): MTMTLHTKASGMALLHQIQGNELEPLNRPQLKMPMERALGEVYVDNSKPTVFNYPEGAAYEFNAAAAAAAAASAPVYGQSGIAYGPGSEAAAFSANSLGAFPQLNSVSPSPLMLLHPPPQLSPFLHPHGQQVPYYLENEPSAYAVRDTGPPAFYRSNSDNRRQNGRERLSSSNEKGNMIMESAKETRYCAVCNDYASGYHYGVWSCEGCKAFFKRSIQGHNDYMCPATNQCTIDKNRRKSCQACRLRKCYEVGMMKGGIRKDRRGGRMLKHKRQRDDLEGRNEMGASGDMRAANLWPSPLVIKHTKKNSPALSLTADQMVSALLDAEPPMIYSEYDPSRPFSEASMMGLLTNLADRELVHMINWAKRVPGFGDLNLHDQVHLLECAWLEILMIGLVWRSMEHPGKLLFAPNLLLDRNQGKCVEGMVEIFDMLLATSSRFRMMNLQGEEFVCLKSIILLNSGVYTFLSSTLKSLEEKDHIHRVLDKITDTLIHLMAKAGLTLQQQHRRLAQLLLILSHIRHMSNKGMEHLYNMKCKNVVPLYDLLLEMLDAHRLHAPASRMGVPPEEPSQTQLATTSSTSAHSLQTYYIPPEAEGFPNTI
How it was run: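 Filter scintillation counts of bound radioligand, measured 18 h post-dose, gave the readout; decreased signal relative to DMSO controls indicated displacement from mouse Era. Primary screen ran in duplicate at 25 uM; active chemicals were retested across concentrations.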

[2] = target: Estrogen receptor (Homo sapiens) (UniProt P03372); assay: OT_ERa_GFPERaERE_0480: Odyssey Thera (OT) 8-hour HeLa Transcription Induction Assay for Estrogen Receptor (AID 2283381; active = hit-call score of the fitted dose curve at least 0.9, where 1 is the maximum; inactive = score below 0.9)
Chain of Estrogen receptor (Homo sapiens) (P03372 whole entry, looked up): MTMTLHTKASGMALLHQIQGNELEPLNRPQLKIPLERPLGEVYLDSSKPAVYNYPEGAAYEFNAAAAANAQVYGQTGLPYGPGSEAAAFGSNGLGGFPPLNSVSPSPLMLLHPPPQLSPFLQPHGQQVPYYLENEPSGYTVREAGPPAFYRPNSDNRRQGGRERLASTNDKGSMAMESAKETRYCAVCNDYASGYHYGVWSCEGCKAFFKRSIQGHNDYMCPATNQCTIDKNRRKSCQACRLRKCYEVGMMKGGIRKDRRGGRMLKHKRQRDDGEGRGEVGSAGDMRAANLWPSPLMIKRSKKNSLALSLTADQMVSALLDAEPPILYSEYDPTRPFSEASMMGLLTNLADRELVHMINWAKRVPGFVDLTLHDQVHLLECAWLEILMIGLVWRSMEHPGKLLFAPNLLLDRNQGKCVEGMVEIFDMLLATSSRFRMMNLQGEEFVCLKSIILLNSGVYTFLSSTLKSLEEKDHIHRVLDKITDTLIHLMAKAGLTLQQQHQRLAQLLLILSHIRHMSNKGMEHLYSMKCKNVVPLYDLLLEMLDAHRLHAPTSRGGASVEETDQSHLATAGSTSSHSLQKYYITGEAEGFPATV
How it was run: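 An 8 h HeLa transcription-induction format with a GFP reporter under ERE control, read by fluorescence microscopy; single endpoint fitted positively with DMSO as baseline.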

[3] = target: Estrogen receptor (Homo sapiens) (UniProt P03372); assay: OT_ERa_GFPERaERE_0120: Odyssey Thera (OT) 2-hour HeLa Transcription Induction Assay for Estrogen Receptor (AID 2283382)
How it was run: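 Two-hour compound treatment of HeLa cells preceded microscopy imaging of an inducible fluorescent reporter. Image-based quantification gave one endpoint, analysed for signal increase relative to DMSO controls.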

[4] = target: Retinoic acid receptor RXR-alpha (Homo sapiens) (UniProt P19793); assay: OT_NURR1_NURR1RXRa_0480: Odyssey Thera (OT) 8-hour HEK293T Protein Complementation Assay for Nurr1/retinoid X receptor (RXR) (AID 2283385)
Chain of Retinoic acid receptor RXR-alpha (Homo sapiens) (P19793 whole entry, looked up, the tested form may be a part): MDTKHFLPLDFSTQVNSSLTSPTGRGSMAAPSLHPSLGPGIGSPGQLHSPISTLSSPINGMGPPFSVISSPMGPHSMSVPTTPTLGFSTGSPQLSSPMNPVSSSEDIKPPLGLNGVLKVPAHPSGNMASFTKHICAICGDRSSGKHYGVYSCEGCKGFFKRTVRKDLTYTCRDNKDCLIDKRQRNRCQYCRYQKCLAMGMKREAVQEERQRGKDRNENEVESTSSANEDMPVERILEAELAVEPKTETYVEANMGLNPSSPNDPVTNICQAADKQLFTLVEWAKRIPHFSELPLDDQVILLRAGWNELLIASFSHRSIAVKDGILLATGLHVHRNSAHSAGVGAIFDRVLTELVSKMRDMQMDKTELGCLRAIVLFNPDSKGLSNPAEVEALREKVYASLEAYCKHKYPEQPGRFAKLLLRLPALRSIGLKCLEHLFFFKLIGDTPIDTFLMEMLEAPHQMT
How it was run: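 Gain in fluorescent complementation signal over DMSO, measured 8 hours after chemical dosing of human kidney HEK293T cells, indicated enhanced Nurr1–RXRα association.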

[5] = target: Retinoic acid receptor RXR-alpha (Homo sapiens) (UniProt P19793); assay: OT_NURR1_NURR1RXRa_1440: Odyssey Thera (OT) 24-hour HEK293T Protein Complementation Assay for Nurr1/retinoid X receptor (RXR) (AID 2283386)
How it was run: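 Cell-based binding reporter: HEK293T cells, 24 h exposure, fluorescence-detected fragment complementation, DMSO as baseline.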

[6] = target: Peroxisome proliferator-activated receptor gamma (Homo sapiens) (UniProt P37231); assay: OT_PPARg_PPARgSRC1_0480: Odyssey Thera (OT) 8-hour Protein-Complementation Assay for Peroxisome Proliferator-activated Receptor Gamma / SRC-1 Co-activator (AID 2283387);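 note: nuclear to cytoplasmic split Venus YFP fluorescence ratio reporting PPARg SRC-1 interaction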
Chain of Peroxisome proliferator-activated receptor gamma (Homo sapiens) (P37231 whole entry, looked up, the tested form may be a part): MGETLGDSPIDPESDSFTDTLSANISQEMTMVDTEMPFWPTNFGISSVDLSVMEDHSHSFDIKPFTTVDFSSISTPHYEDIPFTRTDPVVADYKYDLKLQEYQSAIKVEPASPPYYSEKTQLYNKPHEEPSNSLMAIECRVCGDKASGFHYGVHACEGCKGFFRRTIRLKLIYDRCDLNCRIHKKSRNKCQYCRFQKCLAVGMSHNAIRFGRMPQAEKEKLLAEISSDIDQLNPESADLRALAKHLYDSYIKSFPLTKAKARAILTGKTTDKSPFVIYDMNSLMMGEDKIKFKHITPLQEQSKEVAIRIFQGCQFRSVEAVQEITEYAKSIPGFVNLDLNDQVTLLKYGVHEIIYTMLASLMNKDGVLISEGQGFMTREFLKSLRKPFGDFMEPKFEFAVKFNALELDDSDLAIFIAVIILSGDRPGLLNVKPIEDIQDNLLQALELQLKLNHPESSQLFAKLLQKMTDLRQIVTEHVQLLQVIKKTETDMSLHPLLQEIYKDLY
How it was run: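 Split-YFP (IFP1/IFP2) PPARg/SRC-1 reporter, HEK293T, 37 °C, 5% CO2; 8 h compound; formaldehyde fix + Draq5; high-content imaging, N/C ratio, ≥350 cells/image, positive direction vs DMSO.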

[7] = target: Peroxisome proliferator-activated receptor gamma (Homo sapiens) (UniProt P37231); assay: OT_PPARg_PPARgSRC1_1440: Odyssey Thera (OT) 24-hour Protein-Complementation Assay for Peroxisome Proliferator-activated Receptor Gamma/ SRC-1 Co-activator (AID 2283388);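 note: nuclear to cytoplasmic ratio of reconstituted Venus YFP fluorescence in fixed imaged cells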
How it was run: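 Readout: nuclear-to-cytoplasmic 488 nm fluorescence ratio, ≥350 cells per image, 8 images per well, after 24 h compound exposure of HEK293T expressing PPARg/SRC-1 split-YFP fusions. Activity fitted in positive direction against DMSO.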

[8] = CEETOX_H295R_11DCORT: CeeTox H295R High-throughput Steroidogenesis Assay for 11-Deoxycortisol (11DCORT) (AID 2283432; active = hit-call score of the fitted dose curve at least 0.9, where 1 is the maximum; inactive = score below 0.9); conditions: actives raise or lower the signal
How it was run: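 Steroidogenesis in human H295R cells: 48 h chemical exposure after forskolin priming, 11-deoxycortisol measured by LC-MS/MS.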

[9] = CEETOX_H295R_OHPREG: CeeTox H295R High-throughput Steroidogenesis Assay for OH-Pregnenolone (OHPREG) (AID 2283434; active = hit-call score of the fitted dose curve at least 0.9, where 1 is the maximum; inactive = score below 0.9); conditions: actives raise or lower the signal
How it was run: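 Readout: HPLC-MS/MS of 17alpha-hydroxypregnenolone in medium after 48 h chemical exposure of H295R cells pretreated with forskolin. Values fitted bidirectionally relative to DMSO; chemicals reducing viability to 20–70% were retested after 10-fold dilution.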

[10] = CEETOX_H295R_CORTIC: CeeTox H295R High-throughput Steroidogenesis Assay for Corticosterone (CORTIC) (AID 2283437; active = hit-call score of the fitted dose curve at least 0.9, where 1 is the maximum; inactive = score below 0.9;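 note: corticosterone secreted into medium quantified by mass spectrometry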;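 for AC50: human H295R adrenal cells prestimulated with forskolin before chemical exposure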); conditions: actives raise or lower the signal
How it was run: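 Steps: seed H295R, adhere overnight; 10 uM forskolin 48 h; replace with chemical (0.1% DMSO) 48 h; extract medium with MTBE; quantify corticosterone by HPLC-MS/MS; score bidirectionally vs DMSO.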

[11] = CEETOX_H295R_CORTISOL: CeeTox H295R High-throughput Steroidogenesis Assay for Cortisol (AID 2283438; active = hit-call score of the fitted dose curve at least 0.9, where 1 is the maximum; inactive = score below 0.9;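 note: cortisol secreted into medium quantified by LC-MS/MS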); conditions: actives raise or lower the signal
How it was run: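 Steroidogenesis in H295R, per modified OECD 456: 48 h forskolin (10 uM), then 48 h exposure, 0.1% DMSO. Cortisol by extraction and tandem MS; viability by MTT (570/650 nm); cytotoxic chemicals diluted and re-tested.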

[12] = CEETOX_H295R_DOC: CeeTox H295R High-throughput Steroidogenesis Assay for DOC (AID 2283439; active = hit-call score of the fitted dose curve at least 0.9, where 1 is the maximum; inactive = score below 0.9); conditions: actives raise or lower the signal
How it was run: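 H295R, fsk 10 uM ×48 h pre, cmpd ×48 h (0.1% DMSO). Media → MTBE extr. → LC-MS/MS, DOC. Bidirectional fit vs DMSO; MTT viability same wells, re-test diluted if <70%.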

[13] = target: human Dopamine Transporter (DAT), SLC6A3 (gene 6531) (UniProt Q01959); assay: NVS_TR_hDAT: NovaScreen (NVS) Transporter Assay for human Dopamine Transporter (DAT) (AID 2283374);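 note: activity means loss of bound radioligand signal relative to DMSO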
Chain of human Dopamine Transporter (DAT), SLC6A3 (gene 6531) (Q01959 whole entry, looked up): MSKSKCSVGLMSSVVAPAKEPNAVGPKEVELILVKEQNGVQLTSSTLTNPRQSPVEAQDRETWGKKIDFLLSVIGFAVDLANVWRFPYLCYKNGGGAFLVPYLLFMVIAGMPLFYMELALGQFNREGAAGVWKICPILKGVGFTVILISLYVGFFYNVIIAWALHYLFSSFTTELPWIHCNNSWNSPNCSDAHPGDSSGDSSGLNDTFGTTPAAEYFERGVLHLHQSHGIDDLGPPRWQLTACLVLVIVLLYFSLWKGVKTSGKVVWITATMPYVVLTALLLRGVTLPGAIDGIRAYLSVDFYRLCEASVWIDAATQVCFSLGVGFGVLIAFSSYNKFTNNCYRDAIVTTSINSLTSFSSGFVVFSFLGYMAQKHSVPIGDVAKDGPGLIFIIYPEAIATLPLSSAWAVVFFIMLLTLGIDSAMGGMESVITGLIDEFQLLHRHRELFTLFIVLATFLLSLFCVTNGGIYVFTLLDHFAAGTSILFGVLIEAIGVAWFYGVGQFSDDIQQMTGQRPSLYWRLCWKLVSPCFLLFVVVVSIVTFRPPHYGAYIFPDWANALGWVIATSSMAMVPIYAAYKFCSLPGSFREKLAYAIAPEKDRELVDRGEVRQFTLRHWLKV
How it was run: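 Extracted human SLC6A3 protein incubated 1 h with radioligand and test chemical; bound fraction separated on filters and counted. Single 25 uM duplicate screen preceded concentration-response follow-up; positive and negative controls on every plate.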

[14] = target: Estrogen receptor beta (Homo sapiens) (UniProt Q92731); assay: OT_ER_ERbERb_1440: Odyssey Thera (OT) 24-hour HEK293T Protein-Complementation Assay for Estrogen Receptor-beta/-beta Homodimer (AID 2283380);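 note: fluorescence gain from ER beta LBD homodimer complementation read by laser scanning cytometry; scored as signal increase over DMSO baseline for both agonists and antagonists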
Chain of Estrogen receptor beta (Homo sapiens) (Q92731 whole entry, looked up, the tested form may be a part): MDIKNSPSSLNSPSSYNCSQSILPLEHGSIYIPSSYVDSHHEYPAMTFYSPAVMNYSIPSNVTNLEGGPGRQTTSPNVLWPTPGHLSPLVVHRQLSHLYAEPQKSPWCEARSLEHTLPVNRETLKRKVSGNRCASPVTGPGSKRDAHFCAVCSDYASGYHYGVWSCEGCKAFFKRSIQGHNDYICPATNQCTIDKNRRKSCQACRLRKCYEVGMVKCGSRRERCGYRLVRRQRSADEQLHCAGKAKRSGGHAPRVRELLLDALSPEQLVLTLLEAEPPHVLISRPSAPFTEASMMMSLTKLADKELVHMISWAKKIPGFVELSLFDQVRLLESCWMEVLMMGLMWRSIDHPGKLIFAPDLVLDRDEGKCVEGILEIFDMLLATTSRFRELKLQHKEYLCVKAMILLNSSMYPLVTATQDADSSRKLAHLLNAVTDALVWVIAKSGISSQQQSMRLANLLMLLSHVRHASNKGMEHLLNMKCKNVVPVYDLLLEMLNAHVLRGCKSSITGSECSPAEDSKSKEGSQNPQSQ
How it was run: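 HEK293T cells stably expressing human ER-beta LBD (aa 310-547) PCA homodimer pair, dosed 24 h; formaldehyde-fixed, Draq5-stained. Readout: increase in nuclear (agonist) or nuclear plus cytoplasmic (antagonist) fluorescence intensity versus DMSO, gain-of-signal fitting.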

[15] = target: rat Serotonin Transporter (SERT), Slc6a4 (gene 25553) (UniProt P31652); assay: NVS_TR_rSERT: NovaScreen (NVS) Transporter Assay for rat Serotonin Transporter (SERT) (AID 2283375)
Chain of rat Serotonin Transporter (SERT), Slc6a4 (gene 25553) (P31652 whole entry, looked up): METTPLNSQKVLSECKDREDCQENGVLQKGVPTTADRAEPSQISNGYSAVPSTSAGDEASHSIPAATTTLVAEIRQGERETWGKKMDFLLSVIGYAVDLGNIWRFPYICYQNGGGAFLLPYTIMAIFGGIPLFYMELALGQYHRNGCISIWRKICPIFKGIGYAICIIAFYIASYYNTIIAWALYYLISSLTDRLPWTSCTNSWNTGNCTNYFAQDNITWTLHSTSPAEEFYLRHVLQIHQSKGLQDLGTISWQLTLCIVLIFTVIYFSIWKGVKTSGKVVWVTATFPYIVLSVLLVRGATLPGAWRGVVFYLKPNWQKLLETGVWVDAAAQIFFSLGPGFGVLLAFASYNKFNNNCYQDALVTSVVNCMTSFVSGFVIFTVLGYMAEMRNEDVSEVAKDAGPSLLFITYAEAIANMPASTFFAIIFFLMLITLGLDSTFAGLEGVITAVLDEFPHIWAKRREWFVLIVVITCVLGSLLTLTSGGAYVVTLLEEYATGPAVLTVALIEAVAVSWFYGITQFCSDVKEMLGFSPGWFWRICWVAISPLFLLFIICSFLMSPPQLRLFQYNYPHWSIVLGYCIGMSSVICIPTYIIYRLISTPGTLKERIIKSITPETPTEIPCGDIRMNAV
How it was run: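 Radioligand displacement, filter scintillation readout; rat forebrain membrane prep, 1 h post-dose. Single-conc 25 uM duplicate screen, then concentration-response on actives. Loss of signal vs DMSO baseline.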

[16] = target: Bile acid receptor (Homo sapiens) (UniProt Q96RI1); assay: OT_FXR_FXRSRC1_0480: Odyssey Thera (OT) 8-hour HEK293T Protein-Complementation Assay for Farnesoid X receptor/SRC-1 Co-activator (AID 2283383)
Chain of Bile acid receptor (Homo sapiens) (Q96RI1 whole entry, looked up): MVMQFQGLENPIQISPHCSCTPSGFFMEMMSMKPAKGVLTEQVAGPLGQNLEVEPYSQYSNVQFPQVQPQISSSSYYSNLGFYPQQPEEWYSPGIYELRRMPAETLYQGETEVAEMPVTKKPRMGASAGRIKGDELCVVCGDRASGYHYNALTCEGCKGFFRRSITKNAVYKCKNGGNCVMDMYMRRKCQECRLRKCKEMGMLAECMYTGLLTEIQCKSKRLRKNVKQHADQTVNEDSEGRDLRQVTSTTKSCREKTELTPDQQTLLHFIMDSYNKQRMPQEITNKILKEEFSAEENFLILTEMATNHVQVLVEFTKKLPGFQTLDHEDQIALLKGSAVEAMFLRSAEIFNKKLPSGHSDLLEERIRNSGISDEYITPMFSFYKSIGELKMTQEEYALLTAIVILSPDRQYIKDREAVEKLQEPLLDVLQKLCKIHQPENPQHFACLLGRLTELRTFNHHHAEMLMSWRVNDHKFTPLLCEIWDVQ
How it was run: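 Readings were taken 8 h after dosing HEK293T cells in a split-reporter complementation format pairing FXR with SRC-1. Increased fluorescence relative to DMSO-treated wells defined activity.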

[17] = target: Bile acid receptor (Homo sapiens) (UniProt Q96RI1); assay: OT_FXR_FXRSRC1_1440: Odyssey Thera (OT) 24-hour HEK293T Protein-Complementation Assay for Farnesoid X receptor/SRC-1 Co-activator (AID 2283384)
How it was run: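 Single endpoint, analysed for increased fluorescence against DMSO controls. HEK293T cells carrying FXR and SRC-1 linked to complementary reporter halves were exposed to chemicals for 24 h before reading.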

Compound: C[C@]12C=CC(=O)C=C1CC[C@H]1[C@@H]3C[C@@H](O)[C@](O)(C(=O)CO)[C@@]3(C)C[C@H](O)[C@@]12F
- outcome [1]: inactive
- outcome [2]: inactive
- outcome [3]: inactive
- outcome [4]: inactive
- outcome [5]: inactive
- outcome [6]: inactive
- outcome [7]: inactive
- outcome [8]: inactive
- outcome [9]: inactive
- AC50 [10]: 19.8 µM (active)
- outcome [11]: inactive
- AC50 [12]: 11.2 µM (active)

Compound: OC(CCl)CCl
- outcome [13]: inactive
- outcome [14]: inactive
- outcome [2]: inactive
- outcome [3]: inactive
- outcome [4]: inactive
- outcome [5]: inactive
- outcome [6]: inactive
- outcome [7]: inactive

Compound: CCCCCCCCCC
- outcome [13]: inactive
- outcome [15]: inactive
- outcome [14]: inactive
- outcome [2]: inactive
- outcome [3]: inactive
- outcome [16]: inactive
- outcome [17]: inactive
- outcome [4]: inactive
- outcome [5]: inactive
- outcome [6]: inactive
- outcome [7]: inactive

Compound: CCCCCCCCN(C)C
- AC50 [15]: 12.5 µM (active)
- outcome [2]: inactive
- outcome [3]: inactive
- outcome [4]: inactive
- outcome [5]: inactive
- outcome [6]: inactive
- outcome [7]: inactive
- outcome [8]: inactive
- outcome [9]: inactive
- outcome [10]: inactive
- outcome [11]: inactive
- outcome [12]: inactive
